# High-throughput results from PubChem BioAssay.
# An excerpt weighted towards active compounds, which were near 4% of everything screened.
# HIF-2a inh – HIF-2a reporter inhibitors, primary screen, luminescence, 786-0 RCC cells; AID 624352, 2012; 786-0 RCC cells HIF-2a reporter, luciferase luminescence, overnight; hit rate 0.72% among 360,000; inhibition, % at 18.8 µM;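 active = inhibition of the luminescence signal of 40% or more relative to plate controls, in a single-dose primary screen at 18.75 µM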
# TROY signal inh – inhibitors of TROY-driven NF-kB signaling, primary screen, Q293 LMP1-TROYcd cells, NF-kB luciferase, uHTS | Q293 LMP1-TROYcd NF-kB luciferase reporter, 4 h | inhibition, % at 10 µM | hit rate 0.98% among 360,000 | AID 1347056, 2019;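 active = compounds whose plate-normalised and pattern-corrected inhibition of the luciferase reporter signal at the single screening dose is 50% or more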
# TWEAK-Fn14 inh – inhibitors of TWEAK-Fn14 signaling, primary screen, luciferase reporter cells, uHTS; TWEAK-stimulated Fn14 reporter cells, luciferase luminescence, 8 h; hit rate 2% among 360,000; inhibition, % at 10 µM; in the data active = inhibition above about 50%
# EBV LMP1 NFkB – EBV LMP1-driven NF-kappaB luciferase reporter inhibitors, primary screen, cell-based, luminescence, single point; LMP1-induced NF-kappaB luciferase reporter cells; inhibition, % at 12.5 µM; hit rate 0.69% among 350,000; in the data active = inhibition above about 41%
# Peg3 promoter – Peg3 promoter-driven luciferase inhibitors, primary screen, cell-based, HeLa, luciferase luminescence; HeLa PEG-Prom luciferase reporter, overnight; inhibition, % at 20 µM; hit rate 1.7% among 360,000; AID 588405, 2011;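 active = inhibition of at least 50% at 20 µM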
# TRPM1 prom inh – inhibitors of MITF-dependent TRPM1 promoter reporter, primary screen, cell-based, SK-MEL-5, single point, luciferase; hit rate 0.83% among 330,000; inhibition, % at 12.5 µM; SK-MEL-5 TRPM1 promoter luciferase, 24 h;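 active = mean inhibition across replicates of 60% or more, whatever share of single replicates reaches that level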
# A number is an active result; - = inactive; ? = inconclusive; . = no result given.
SMILES,HIF-2a inh,TROY signal inh,TWEAK-Fn14 inh,EBV LMP1 NFkB,Peg3 promoter,TRPM1 prom inh
Cn1c(CC(=O)Nc2ccccc2F)nnc1SCC(=O)NC1=NCCS1,-,-,53,-,-,-
O=C(NCCN1Cc2ccccc2C1=O)c1cccs1,-,-,-,-,-,-
O=C1C=C(N2CCN(c3ccccn3)CC2)C(=O)c2c(O)ccc(O)c21,-,-,-,-,-,91.9
OC1CCN(Cc2ccc3ccccc3c2)CC1,-,-,97,-,-,-
COc1ccc(/C=N/NC(=O)c2ccoc2C)cc1COc1c(C)cccc1C,-,-,74,-,-,-
O=C(Nc1nc(-c2ccco2)c(-c2ccco2)s1)C1CC(=O)N(c2ccc3c(c2)OCCO3)C1 (stereo not given),-,-,81,-,-,-
CCC(CC)C(=O)Nc1cccc(C(=O)Nc2ccc(S(=O)(=O)Nc3ccc(C)cc3)cc2)c1,-,53.7,-,-,-,-
COCCN(C(=O)COC(=O)CSc1ccc2ccccc2c1)c1c(N)n(Cc2ccccc2)c(=O)[nH]c1=O,-,-,-,-,-,-
CCOc1ccc(CCNC(=O)COC(=O)c2ccc(OC(C)C)cc2)cc1OCC,-,-,-,-,-,-
C=CC[N+]1(CC(=O)NCc2ccc(NC(C)=O)cc2)CCOCC1,-,-,-,-,-,-
COc1ccc(Cn2c3ccc(OC)cc3c3nc4ccccc4nc32)cc1,-,-,-,-,-,-
O=C1c2ccccc2C(Nc2ccc(Cl)cc2)N1CCN1CCOCC1 (stereo not given),-,-,-,83,-,-
CC(=C1SC(=S)NC1=O)c1ccccc1,-,-,-,-,-,-
Cn1ccsc1=NC(=O)c1ccc(OC(F)(F)F)cc1,-,-,-,-,-,-
CC(C)(C)NC(=O)CN(Cc1ccccc1)S(=O)(=O)c1ccccc1,-,-,54,-,-,-
CC1CCCN(C(=O)COC(=O)CNC(=O)c2sc3ccccc3c2Cl)C1 (stereo not given),-,-,-,-,-,-
CC1=C(C(=O)Nc2ccc(C)cc2C)C(c2cccc([N+](=O)[O-])c2)n2nc(C(=O)OC(C)C)nc2N1 (stereo not given),-,-,-,-,80.9,-
COc1ccc(-c2csc(NC(=O)Cc3ccccc3F)n2)cc1OC,-,-,-,-,-,-
O=C(Cn1cnc2ccccc2c1=O)NC1CCS(=O)(=O)C1 (stereo not given),-,-,-,-,-,-
CC(NC(=O)CCCc1nnc2n(C)c(=O)c3sccc3n12)c1ccccc1 (stereo not given),-,-,-,.,-,-
O=C(Nc1ccc(Cl)cc1)Nc1nnc(-c2ccncc2)s1,-,-,81,-,64,-
COC(=O)c1c(-c2ccc(C)cc2)csc1NC(=O)Cc1ccc(OC)c(OC)c1,-,-,57.0,-,-,-
COc1cccc(CN2CCC2(C)C(=O)Nc2cccc(NS(C)(=O)=O)c2)c1OC (stereo not given),-,-,67,.,-,.
O=C(CSc1nnc(-c2ccccc2)o1)c1ccc2c(c1)OCCO2,-,58.7,-,-,-,-
Cc1nc(N/N=C/c2ccc(Br)cc2)cc(N2CCOCC2)n1,-,-,-,-,-,-
SMILES,HIF-2a inh,TROY signal inh,TWEAK-Fn14 inh,EBV LMP1 NFkB,Peg3 promoter,TRPM1 prom inh
COC1(OC)C(/C=C/c2ccc(Cl)cc2)C(C#N)(C#N)C1(OC)OC (stereo not given),-,-,77.4,-,62.9,-
COCc1cc(=O)[nH]c(Nc2nc3ccc(C)cc3o2)n1,-,-,106,-,-,-
CN1C(=O)[C@H](Cc2ccc([N+](=O)[O-])cc2)NC1=S,-,-,50.7,-,-,-
COc1ccccc1-c1csc(Nc2ccc(Oc3ccccc3)cc2)n1,-,-,-,.,-,.
O=C1/C(=C/c2ccc3c(c2)OCO3)SC(=S)N1CCC(=O)N(CCO)c1ccccc1,43,-,-,-,-,.
O=C(NC1CC1)c1cc(-c2ccc(Br)cc2)nc2ccccc12,-,-,-,42,-,-
Cc1ccc(CNc2nc(NCC3CC3)nc3ccsc23)c(C)c1,-,-,-,.,77,.
Cc1ccc(OCC(=O)Nc2ccc3c(c2)OCCO3)cc1C,-,-,53.5,-,-,-
COc1ccc(/C=C2/CCc3ccccc3C2=O)cc1OC,-,-,-,-,-,-
O=C(c1ccc(S(=O)(=O)N2CCCC2)cc1)N(c1ccc(F)cc1)C1C=CS(=O)(=O)C1 (stereo not given),-,-,-,-,-,-
CN(c1ccccc1)S(=O)(=O)c1ccc(Cl)nc1,-,-,-,-,-,-
O=C(O)c1cc2[nH]c3c(c2cc1Cl)CCCC3,-,-,-,-,-,-
COCC(=O)Nc1ccc2c(c1)OCC(=O)N2Cc1ccc(C)cc1,-,-,-,-,-,-
Nc1nc(-c2ccccc2)c(-c2ccccc2)s1,-,-,-,-,-,-
COc1ccccc1CNc1nc(NCc2ccc3occc3c2)c2sccc2n1,-,-,-,.,90,.
Cc1ccc(Nc2cc(C)nn2-c2nc(C)cc(=O)[nH]2)cc1,40.3,83.7,108.0,-,108.4,98.4
CN1CCN(Cc2nc3ccccc3c(=O)n2Cc2nc(-c3ccc([N+](=O)[O-])cc3)cs2)CC1,-,-,-,-,72,66
Cc1cc(C)n2nc(CC(=O)NC3CCCCCC3)nc2n1,-,-,-,64,-,-
O=C(Cc1ccccc1)NC(Nc1cccc2ccccc12)C(Cl)(Cl)Cl (stereo not given),-,56,-,-,-,-
COc1cc(N)ccc1Nc1c2ccccc2nc2ccccc12,-,-,-,.,102.6,.
O=C(c1ccc2oc(CCc3ccccc3)nc2c1)N1CCC(O)CC1,-,58,-,-,-,-
COC(=O)[C@@H]1C[C@]2(OC(=O)c3ccccc3)C=CC(=O)C[C@@H]2N1C(=O)OCc1ccccc1,91,-,51,-,72,?
O=C(Oc1ccc2c(-c3ccccc3)cc(=O)oc2c1)C1CCCCC1,-,-,-,-,-,-
N#CCSc1nc2ccccc2c2nc3ccccc3n12,-,-,56.6,-,-,76.6
CC1(C)Cc2nc3sc4c(SCC(=O)O)ncnc4c3cc2CO1,-,-,-,52,-,-
